Sampled rows, rich in hits. Any-hit rate of the full collection: about 4.6%.
LASV entry inh – Lassa virus entry inhibition. Lassa virus pseudotype entry inhibition, cell reporter. Potency, µM (doses to about 37.9 µM), without a hit: top-dose activity change, negative = inhibition, usual class: inhibitors. actives 1.2% (n = 300,000). AID 540256; calls by dose curve; tested in HEK293 cells; further: nearly all actives have a fitted effect of over 50% in size
HCV inh – HCV inhibition. actives 3.4% (n = 340,000). Huh7.5.1 HCVcc-Cre infection, luciferase reporter, 44 h. Potency, µM (series often up to 41.8 µM), inactives show top-dose activity change, negative = inhibition, usual class: inhibitors; active means well fitted inhibition curve with a large enough effect; inconclusive means small, poorly fitted or top-dose-only effect, or another doubt; inactive means no such curve, though single readings can be large or run the other way
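Cells seeded at 1,000/well and cultured 4 h, then compounds added followed by HCVcc-Cre virus (~0.5 moi). After 44 h further culture, luciferase substrate was added, plates held 15 min at room temperature, and luminescence read for 15 sec.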
VACV Venus inh – inhibitors of vaccinia virus (Venus reporter); Vaccinia virus Venus reporter expression, fluorescence; Potency, µM (top dose mostly 36.5 µM), for the others: top-dose activity change, negative = inhibition, hits mostly inhibitors; actives 0.46% (n = 330,000); AID 720580; calls by dose curve; tested in A549 cells; further: nearly all actives have a fitted effect of over 30% in size
Vaccinia mCherry – vaccinia inhibition (mCherry reporter); Vaccinia virus mCherry reporter infection, fluorescence; Potency, µM (highest dose often 36.5 µM), inactives show top-dose activity change, negative = inhibition, usual class: inhibitors; actives 0.63% (n = 310,000); calls by dose curve; tested in A549 cells; further: nearly all actives have a fitted effect of over 35% in size
MARV entry inh – inhibitors of Marburg virus binding or cell entry. actives 1.8% (n = 300,000). Marburg virus pseudotyped entry inhibition, cell reporter. Potency, µM (doses to about 37.8 µM), for inactives: at the top dose activity change, negative = inhibition, usual class: inhibitors; calls by dose curve; tested in HEK293 cells
The depositor's hits bear a star; i = inactive; ? = inconclusive; . = no result given; [ ] = remark or other dose. On the % scale 0 is the no-effect control and ±100 the full control effect; potency means the concentration at half of the fitted maximal effect.

SMILES	LASV entry inh	HCV inh	VACV Venus inh	Vaccinia mCherry	MARV entry inh
COc1cc2c(NC3CCN(C(C)C)CC3)nc(N3CCCN(C)CC3)nc2cc1OCCCN(C)C	.	.	0.251µM*	?	.
COC(=O)[C@]1(C)N[C@H](CN(C)C(C)=O)[C@@H]2C(=O)N(C)C(=O)[C@@H]21	.	-3.6%	6.8%	-4.7%	.
COc1ccc(CNC(=O)C2CCN(S(=O)(=O)c3c(C)noc3/C=C/c3ccccc3F)CC2)cc1	?	.	-10.9%[7.34 µM]	-5.0%[7.34 µM]	.
CCC(=O)N1CCN(c2ccc(NC(=O)COc3ccc(C)cc3C)cc2)CC1	14.7%	?	-4.9%	-11.9%	?
O=C1C2C(C(=O)N1/N=C/c1ccc([N+](=O)[O-])o1)C1C=CC2C12CC2 (configuration not stated)	?	10.7%	-7.9%	-16.6%	?
COc1cccc(-c2oc3ccc(C)cc3c(=O)c2O)c1	?	.	-7.7%	-11.8%	?
C[C@H](CO)N1C[C@H](C)[C@@H](CN(C)S(=O)(=O)c2ccccc2)Oc2ccc(NC(=O)Nc3ccccc3)cc2C1=O	.	-2.9%	10µM*	?	.
S=C(NN=Cc1ccccn1)N(Cc1ccccn1)Cc1ccccn1	?	1.26µM*	?	5.62µM*	1.26µM*
CCn1nc(C)c(NC(=O)CCCSc2nc(-c3ccco3)cc(C(F)(F)F)n2)c1C	?	2µM*	?	-20.3%[1.46 µM]	?
CCOc1ccc(C2=CC(c3cccc(Br)c3)n3c(nc4ccccc43)N2)cc1Cl (configuration not stated)	-21.4%[46.1 µM]	.	67.5%	-22.4%	.
COCCCNC(=O)c1sc2ncnc(N3CCc4ccccc4C3)c2c1C	?	?	.	.	8.2µM*
CCCc1nc(SCC(=O)c2ccccc2)c2c(=O)n(C)c(=O)n(C)c2n1	.	11.2µM*	-24.6%	-2.4%	.
Oc1cccc2ccc(/C=C/c3ccccc3Br)nc12	?	?	5.0%	?	?
CC(=O)Nc1ccc(S(=O)(=O)N(C)c2ccc(OCCOc3ccccc3F)cc2)cc1	-18.7%	10µM*	-7.2%	-14.3%	1.4%
C=CC[C@H](CC(=O)N(CCO)Cc1ccccc1)C(=O)N[C@H](COC(=O)[C@@H](CC=C)Cc1ccc(F)cc1)Cc1ccccc1	.	10µM*	?	?	.
O=C(Nc1ccc(NC(=O)c2cccs2)c(Cl)c1)c1cccs1	24.1%	11.2µM*	-17.2%	0.9%	2.0%[46.1 µM]
CCC[C@]12CCN3C(=O)N[C@@H](c4ccccc4)[C@](C(=O)OCC)(C1)[C@H]32	.	.	.	.	8.8%[14.2 µM]
CC(C)C(=O)N1CCN(c2ccc(NC(=O)c3cccs3)cc2Cl)CC1	.	10µM*	.	.	.
CCOc1ccc(NC(=O)CSc2ccc(-c3sc(-c4ccccc4)nc3C)nn2)cc1	?	.	-9.3%	i	.
Cn1c(N)c(C(=O)COC(=O)/C=C/c2ccc(Cl)cc2)c(=O)n(C)c1=O	11.3%	-29.6%	-21.4%	-13.8%	-22.7%
CN(C)c1ccc(-c2ccc(CCO)cc2)cc1	.	.	-5.8%	24.7%	.
CC(=O)c1c(C)[nH]c(C(=O)OCc2csc(CC(=O)Nc3ccccc3C)n2)c1C	.	4.47µM*	.	.	.
CC(C)NCCCCOc1ccc(Br)cc1Cl	.	10µM*	-15.4%	-5.9%	.
CCN1CCCC1CNC(=O)c1cnn(-c2nccc(-c3ccccc3OC)n2)c1-c1ccco1 (configuration not stated)	.	.	0.0%	-14.1%	.
CC(C(=O)O)n1cc(Cl)cn1 (configuration not stated)	-0.8%[46.1 µM]	4.47µM*	-7.1%	5.7%	16.5%[46.1 µM]
SMILES	LASV entry inh	HCV inh	VACV Venus inh	Vaccinia mCherry	MARV entry inh
COc1ccccc1S(=O)(=O)N1CCN(c2nc(-c3cccs3)nc3ccccc23)CC1	.	.	-9.9%	i	.
CCC(=O)N1c2nc(C(C)C)nn2C2(CCCCC2)[C@@H]2CCCC[C@@H]21	2.8%[46.1 µM]	.	-9.4%	-6.1%	?
CCCOc1ccc(CNC(=S)Nc2ccccc2)cc1Cl	-8.5%[46.1 µM]	15.8µM*	-20.8%	i	?
C#CCCCO/N=C1/C[C@@H](O)[C@@H](O)[C@@H]2[C@@H]3C(=O)N(Cc4ccc5c(c4)OCO5)C(=O)[C@H]3CC[C@@H]12	.	.	.	.	-6.7%[14.2 µM]
CCOC(=O)c1c(/N=C/N(C)C)sc(/C=N/Nc2ccccc2)c1-c1ccccc1Cl	?	6.31µM*	-21.4%	-18.6%	?
COc1cc(Br)c(/C=C/c2ccc3cccc(O)c3n2)cc1OC	.	10µM*	.	.	.
CCn1c(=NC(=O)C2COc3ccccc3O2)sc2c(OC)ccc(OC)c21 (configuration not stated)	.	11.2µM*	.	.	.
CCOc1ccc(Cc2nnc(SCC(=O)c3ccc(OC)cc3)o2)cc1	?	8.91µM*	-25.6%	?	-23.8%
COc1cccc2cc(-c3nnc(SCC(=O)Nc4nc(C)cs4)n3C)oc12	?	12.6µM*	.	.	?
COc1cc(OC)c(OC)cc1/C=C/c1ccc2ccccc2n1	.	.	-21.3%	?	.
Cc1ccc(NC(=O)COc2cccc(C)c2C)cc1S(=O)(=O)N1CCCCCC1	11.2µM*	6.31µM*	-5.0%	i	?
COc1ccc(/C=N\n2nnc3ccccc32)cc1	1.41µM*	?	-5.8%	-11.4%	2µM*
CC(C)c1ccc(S(=O)(=O)c2cc3cc(Br)ccc3oc2=O)cc1	?	5.9%	-1.1%	-7.9%	11.2µM*
CCn1c(/C=C/c2ccccc2)nc2ccccc21	?	7.94µM*	-23.2%	-6.5%	?
Cc1ccnc(NC(=O)/C=C/c2ccccc2Cl)c1	?	?	2.7%	-12.2%	2.59µM*
COc1ccc(S(=O)(=O)N(Cc2ccco2)Cc2cc3ccccc3[nH]c2=O)cc1	?	14.1µM*	-12.7%	i	?
Fc1ccc(-c2csc(N3CCOCC3)n2)cc1	5.4%[46.1 µM]	?	-1.3%	?	?
CCCCCn1c(=O)c2c(nc3n2CCN3c2ccc(Br)cc2)n(C)c1=O	0.7%[46.1 µM]	.	-13.5%	-19.2%	.
C[C@@H]1CN(Cc2ccc3c(c2)CN(Cc2cccc4cccnc24)CCO3)C[C@H](C)O1	.	.	-1.1%	-7.1%	.
Cc1cc(N2CCN(C)CC2)nc2ccc(NC(=O)c3ccc4c(c3)OCO4)cc12	16.4µM*	10µM*	?	?	4.11µM*
COc1ccc(C(=O)O/N=C(\N)c2ccccn2)c(OC)c1	?	?	-17.0%	-2.6%	?
CCOc1ccc(-c2c(C)nn3c(C)c(C(=O)NC(C)c4ccccc4)cnc23)cc1OCC (configuration not stated)	-12.7%[46.1 µM]	.	-13.2%	-21.2%	.
COc1ccc(CN2CC[C@H]3C=CC[C@@H](C(=O)NC4CCCCC4)[C@H]3C2=O)cc1OC	.	.	-17.7%	i	.
COCCCNC(=O)c1c(N)n(-c2ccccc2)c2nc3ccccc3nc12	-15.6%	12.6µM*	-9.9%	-29.8%	?
COc1ccc(-c2ccc(SCC(=O)Nc3cccc(C(C)=O)c3)nn2)cc1OC	?	8.91µM*	?	-25.1%	?
Cc1oc2c(C)c(O)ccc2c(=O)c1-c1cnn(-c2ccccc2)c1	11.1%	-18.5%	.	.	-25.8%
COc1ccccc1N1CCN(CCCNC(=O)c2cnn(-c3cccc(Cl)c3)c2C2CCN(C(=O)OC(C)(C)C)CC2)CC1	?	.	-25.8%	?	.
CCc1nn2c(=O)cc(COC(=O)c3ccc(NC(=O)COc4ccccc4C)cc3)nc2s1	7.0%[46.1 µM]	.	-0.1%	-7.5%	.
Cc1cc(N)c2cc(NC(=O)/C=C/c3ccccc3Cl)ccc2n1	.	11.2µM*	.	.	.
